From PubChem BioAssay AID720551 (National Center for Advancing Translational Sciences (NCATS), 2013)
Hit rate of the full screen: of about 340,000 compounds, about 1,300 (0.38%) were called active. For the sample, actives were picked, then their nearest neighbours and some compounds at random. A number with no mark means an inactive call.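 Rule for the calls: active = maximum activity change below -70%; inconclusive = maximum activity change between -70% and -50%; inactive = maximum activity change above -50%.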

molecular target: Voltage-gated inwardly rectifying potassium channel KCNH2 (Homo sapiens) (UniProt Q12809); test: qHTS for Inhibitors of KCHN2 3.1: Wildtype qHTS; conditions: U2OS, BacMam KCNH2, thallium flux FluxOr; at 1.84 µM; hits give low values
Sequence (Q12809 whole entry, looked up): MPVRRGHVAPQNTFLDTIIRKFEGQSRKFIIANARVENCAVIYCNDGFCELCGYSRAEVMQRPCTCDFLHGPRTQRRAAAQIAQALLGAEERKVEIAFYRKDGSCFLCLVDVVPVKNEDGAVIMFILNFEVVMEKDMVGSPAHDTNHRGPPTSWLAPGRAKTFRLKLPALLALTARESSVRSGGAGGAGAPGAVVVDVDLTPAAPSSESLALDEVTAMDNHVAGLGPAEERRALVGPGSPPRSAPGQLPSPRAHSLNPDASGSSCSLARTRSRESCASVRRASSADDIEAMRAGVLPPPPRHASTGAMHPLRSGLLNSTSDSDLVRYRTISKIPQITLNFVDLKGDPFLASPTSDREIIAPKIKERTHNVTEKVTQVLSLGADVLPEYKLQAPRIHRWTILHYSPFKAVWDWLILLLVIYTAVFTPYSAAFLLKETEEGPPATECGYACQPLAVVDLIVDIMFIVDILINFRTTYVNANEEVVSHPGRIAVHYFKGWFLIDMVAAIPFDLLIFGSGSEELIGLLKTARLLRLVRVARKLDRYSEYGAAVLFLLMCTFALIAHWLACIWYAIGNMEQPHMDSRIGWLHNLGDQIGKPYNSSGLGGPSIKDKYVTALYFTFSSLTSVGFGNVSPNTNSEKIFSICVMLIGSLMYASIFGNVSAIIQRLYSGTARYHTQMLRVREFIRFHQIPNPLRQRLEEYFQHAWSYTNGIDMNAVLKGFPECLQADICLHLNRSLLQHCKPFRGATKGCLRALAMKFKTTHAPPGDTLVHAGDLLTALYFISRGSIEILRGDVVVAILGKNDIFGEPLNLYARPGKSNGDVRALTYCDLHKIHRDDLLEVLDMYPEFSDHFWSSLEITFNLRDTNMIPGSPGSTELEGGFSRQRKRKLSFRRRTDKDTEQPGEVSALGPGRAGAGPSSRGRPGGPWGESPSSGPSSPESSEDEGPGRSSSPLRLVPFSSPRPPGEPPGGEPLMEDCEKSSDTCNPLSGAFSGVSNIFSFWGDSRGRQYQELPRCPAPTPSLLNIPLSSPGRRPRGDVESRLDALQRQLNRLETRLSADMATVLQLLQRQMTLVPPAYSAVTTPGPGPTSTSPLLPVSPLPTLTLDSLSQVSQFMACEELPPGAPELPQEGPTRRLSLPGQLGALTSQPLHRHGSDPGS
How it was run: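 U2OS cells were transduced with wild-type KCNH2 virus (2.03 x 10^8 / mL) for 4 h at room temperature, then cultured overnight at 37 C. Thallium flux was read with FluxOr dye. Rate constants were normalized to DMSO controls.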
% is set by controls: 0 for no effect and ±100 for the full control effect.

Row | SMILES | activity change
1 | COc1cc(NC(=O)C2=C(C)OCCS2)c(Cl)cc1C(=O)NCCCN1CCCC(C)C1 (configuration not stated) | 15%
2 | Cc1c(C=O)c2ccccn2c1C(=O)c1ccncc1 | -70.5% (active)
3 | CO/N=C/c1ccc(N2CCN(C(=O)c3cccc(Cl)c3)CC2)c([N+](=O)[O-])c1 | -11.9%
4 | CC1(C)CC(=O)C=C(c2ccccc2CO)C1=O | 2.31%
5 | COc1ccc(C=C2CCC3C(CCCC34OCCO4)C2=O)cc1 (configuration not stated) | 7.34%
6 | CCCCNc1nc2ccccc2nc1NS(=O)(=O)c1cccs1 | -1.02%
7 | O=C(Nc1ccnn1C1CCN(C/C=C/c2ccc(F)cc2)CC1)C1CCCC1 | -105% (active)
8 | O=C(COc1ccccc1F)Nc1nc(-c2ccccn2)cs1 | -8.89%
9 | O=C(CCCN1C(=O)C(c2ccccc2)Oc2cccnc21)Nc1ccccc1Br (configuration not stated) | -7.82%
10 | O=C(COc1ccc(Br)cc1)OCC(=O)c1ccc[nH]1 | -10.8%
11 | Cc1cc(C)c2cc(C#N)c(N3CCNCC3)nc2c1 | 31.7%
12 | C[C@H]1CN([C@@H](C)CO)C(=O)CCCn2cc(nn2)CO[C@@H]1CN(C)S(=O)(=O)c1cccc(C#N)c1 | -15.1%
13 | C#CCN(C[C@@H]1[C@@H](OC(=O)NC2CC2)[C@@H](OC(=O)NC2CC2)Cn2c(=O)ccc(=O)n21)S(=O)(=O)c1ccc(C)cc1 | 2.34%
14 | COc1cc(-c2nnc(NC(=O)CS(=O)(=O)c3ccc(Cl)cc3)o2)cc(OC)c1OC | -3.22%
15 | CSc1ncnc2c1ncn2CCCNCC(C)c1ccccc1 (configuration not stated) | -15.1%
16 | O=C1CC[C@H](O)CCN1[C@H](CSc1ccc(Br)cc1)Cc1ccccc1 | 0.842%
17 | COc1cccc(NC(=O)N2CCC(NC(=O)C(Cc3cccc(C)c3)NC(C)=O)CC2)c1 (configuration not stated) | -205% (active)
18 | Cc1cc(C)cc(C(=O)NCC(=O)OCC(=O)N2CCCCC2)c1 | -9.23%
19 | CCCC[C@@H]1CN=C(N)N1CCc1cccc(F)c1 | -2.35%
20 | COc1cccc(CNC(=O)CCC2CCCN(Cc3ccc(OC(F)F)cc3)C2)c1 (configuration not stated) | -23.2%
21 | CCN1CCN(CC(=O)Nc2sc3c(c2C#N)CCC3)CC1 | 5.2%
22 | O=C(CSc1nnc(-c2cccnc2)n1Cc1ccco1)c1ccc(Cl)c(Cl)c1 | 1.21%

Row | SMILES | activity change
23 | CN(C)C(CNC(=O)c1cc(Br)c(Br)s1)c1ccco1 (configuration not stated) | 6.08%
24 | O=S(=O)(c1cccc(C(F)(F)F)c1)N1c2ccccc2-n2cccc2C1c1cccnc1 (configuration not stated) | -12.2%
25 | CCOc1ccc(NC(=O)N2CCN(CC)CC2)cc1 | 0.628%
26 | COc1ccc(F)c(-c2nc(CN3CCC(c4ccccc4)CC3)c(C)o2)c1 | 21%
27 | COC(=O)C[C@H]1C[C@@H]2c3cc(NC(=O)Nc4ccccc4)ccc3O[C@@H]2[C@@H](CO)O1 | -0.954%
28 | CCC(Oc1ccccc1)C(=O)OCC(=O)Nc1c(C)nn(-c2ccccc2)c1C (configuration not stated) | 0.17%
29 | COc1cccc(CC2(CO)CCCN(Cc3ccc(OC(F)F)cc3)C2)c1 (configuration not stated) | -73.9% (active)
30 | CC(OC(=O)c1cccnc1Cl)C(=O)NC1CCCCC1 (configuration not stated) | 10.4%
31 | COc1ccc(CC(=O)Nc2c(C(N)=O)oc3ccccc23)cc1 | 26.6%
32 | O=C(Nc1cccn(Cc2c(Cl)cccc2Cl)c1=O)c1ccc(Cl)cc1 | -350% (active)
33 | Cc1ccc(-c2ccc(CN3C(C(C)C)C(=O)N(Cc4cn(CCC5OCCO5)nn4)CCS3(=O)=O)cc2)cc1 (configuration not stated) | -23.7%
34 | O=Cc1cn(CCOc2ccc(F)cc2)c2ccccc12 | -0.818%
35 | COc1ccc(CN2CCN(Cc3ccc(OC)c(OC)c3OC)CC2)cc1 | 38.9%
36 | c1ccc2c(c1)nnn2-c1ccncc1 | -10.2%
37 | Cc1ccc(S(=O)(=O)N2C[C@]3(O)C[C@@H]4C(=O)N(c5ccccc5)C(=O)[C@@H]4C[C@]3(OC(=O)NC3CC3)C2)cc1 | -7.72%
38 | CC(NC(=O)c1ccco1)C(=O)Nc1nc(-c2ccccn2)cs1 (configuration not stated) | -212% (active)
39 | CC(Sc1nnc(CNC(=O)c2ccccc2F)n1C)C(=O)Nc1nccs1 (configuration not stated) | -161% (active)
40 | CN(C)/C=C(/C(=O)c1ccccc1Cl)S(C)(=O)=O | -134% (active)
41 | CCOC(=O)C1(CCOc2ccccc2)CCN(Cc2ccc(C#CCCO)cc2)CC1 | 19.1%
42 | COc1ccc(OC)c(CN2CCN(C(=O)CNC(=O)c3cc(C)cc(C)c3)CC2)c1 | -138% (active)
43 | CCc1cc(C(=O)N(CC)CC(=O)Nc2c(F)cccc2F)sc1C | 1.41%
44 | CCC(CC)C(=O)Nc1ccc(S(=O)(=O)Nc2nccs2)cc1 | 0.976%

Row | SMILES | activity change
45 | CCOCCCN(C)C1CCN(C(=O)c2oc3ccccc3c2NC(=O)COc2cccc(C)c2)CC1 | -82.2% (active)
46 | O=C(CCN1CCCCC1)Nc1ccc(F)c(F)c1 | -2.99%
47 | Cc1cc(OCC(=O)Nc2nccs2)c2c(C)c(C)c(=O)oc2c1 | -4.04%
48 | C[C@H](CO)N1C[C@H](C)[C@@H](CN(C)S(=O)(=O)c2ccc(F)cc2)OCc2cnnn2CCCC1=O | -1.39%
49 | CC(CN1CCC(n2nccc2NC(=O)C2CCCC2)CC1)c1ccccc1 (configuration not stated) | 15.8%
50 | C[C@H](CO)N1C[C@H](C)[C@@H](CN(C)S(=O)(=O)c2ccc(Oc3ccccc3)cc2)OCc2cn(nn2)CCCC1=O | 10.5%
51 | CCCOc1cccc(C(=O)NCCCNC(=O)c2cccnc2)c1 | -0.846%
52 | CSc1ncc(C(=O)NCCCc2ccccc2)c(C)n1 | 11.2%
53 | N#Cc1ccc(CN2CCN(CC(=O)Nc3ccccc3C(=O)NC3CC3)CC2)cc1 | -89.2% (active)
54 | COCCn1c(SCC(=O)Nc2ccc(F)cc2F)nc2c(c1=O)SCC2 | -2.69%
55 | Cc1ccc(S(=O)(=O)/N=C2\C=C(NS(=O)(=O)c3ccc(C)cc3)C(=O)c3ccccc32)cc1 | 1.35%
56 | Cc1cc(C)c(S(=O)(=O)NCCCN2CCOCC2)cc1Br | 12.5%
57 | O=C(C1CCCO1)N1CCN(C(=O)C23CC4CC(CC(C4)C2)C3)CC1 (configuration not stated) | -8.69%
58 | CCOC(=O)C1CCN(C(=O)c2ccc3c(=O)n4nc(Nc5ccccc5CC)sc4nc3c2)CC1 | -22.8%
59 | Cc1ccc(NC(=O)c2ccn(C(=O)Nc3ccccc3)n2)c(C)c1 | 5.47%
60 | COc1cccc(CC2(CO)CCCN(Cc3nc(-c4cccs4)oc3C)C2)c1 (configuration not stated) | -11.7%
61 | COC(=O)Cn1nc(-c2ccccc2)c2cc(Cl)ccc21 | -4.79%
62 | O=C(CN1CCCC1)Nc1sc2c(c1C(=O)Nc1ccccc1)CCCC2 | -93.7% (active)
63 | COc1cc(OC)cc(C(=O)NCC(=O)N2CCCCCCC2)c1 | 8.95%
64 | Cc1cc2ccccn2c1C(=O)c1cccc(F)c1 | -0.532%
65 | CCC(C)NC(=O)c1ccc(N2CCC3(CC2)OCCO3)c([N+](=O)[O-])c1 (configuration not stated) | -3.92%
66 | Cc1ccc(S(=O)(=O)N2C[C@H]3C(=O)C[C@@H](c4cccc5ccccc45)N(S(=O)(=O)c4ccc(C)cc4)[C@H]3C[C@H]2c2ccc(Cl)cc2)cc1 | 5.59%

Row | SMILES | activity change
67 | O=C(Oc1ccccc1)c1ccc2nccnc2c1 | -169% (active)
68 | COc1ccc(C(=O)NC2CC2)cc1OC1CCN(Cc2cnn(C)c2)CC1 | -9.12%
69 | Cc1ccc(NC(=O)c2ccco2)cc1 | -2.95%
70 | CCN1CCCC1CNc1ncnc2c1[nH]c1ccc(F)cc12 (configuration not stated) | -81.9% (active)
71 | COc1ccc(-c2ccc(CN3C(CC(C)C)C(=O)N(Cc4cn(CC5CCCCC5)nn4)CCS3(=O)=O)cc2)cn1 (configuration not stated) | 16.3%
72 | O=C(NCC(c1cccs1)N1CCOCC1)c1cc(-c2ccccn2)nc2ccccc12 (configuration not stated) | 0.99%
73 | CCOc1ccc(C2c3[nH]c4ccccc4c3CCN2Cc2cccn2-c2ncccn2)cc1 (configuration not stated) | -74.4% (active)
74 | CC1(C)Cc2cccc(OCC(N)=O)c2O1 | -15.1%
75 | NC1=CC(=O)C(=O)c2cccnc21 | -14.1%
76 | Cc1cccc(C(=O)C(O)(c2ccccc2)C2CCCCC2=O)c1 (configuration not stated) | 8.63%
77 | COCCNC(=O)c1ccc(N2CCC3(CC2)OCCO3)c([N+](=O)[O-])c1 | -4.71%
78 | O=C(Nc1ccc(Br)cc1)C1CCC(=O)N1Cc1ccccc1Cl (configuration not stated) | -94.2% (active)
79 | O=C(NCCc1ccccc1)/C(=C\c1ccc([N+](=O)[O-])cc1)NC(=O)c1ccccc1 | 23.3%
80 | Nc1cc(C(=O)N2CCN(c3ccccc3Cl)CC2)ccc1N1CC2CC(C1)c1cccc(=O)n1C2 (configuration not stated) | 6.37%
81 | O=C(CN1CCCCC1)Nc1ccccc1C(=O)NC1CC1 | 4.09%
82 | Cc1ccc(S(=O)(=O)NN=C2CC(C)(C)CC(=O)C2(C)C)cc1 | -3.73%
83 | C[C@H]1CN([C@@H](C)CO)C(=O)CCCn2cc(nn2)CO[C@@H]1CN(C)S(=O)(=O)c1ccc(-n2cccn2)cc1 | 12.7%
84 | C[C@@H]1CN([C@H](C)CO)C(=O)CCCn2cc(nn2)CO[C@H]1CN(C)S(C)(=O)=O | -23.5%
85 | COc1cccc(OC)c1C(=O)Nc1c(C(=O)N2CCN(c3ccccn3)CC2)oc2ccccc12 | 3.21%
86 | Cc1ccccc1SCC(=O)OCC(=O)N1CC(=O)Nc2ccccc21 | 7.23%
87 | O=C(COC(=O)CCc1c[nH]c2ccccc12)Nc1cccc(Cl)c1 | -8.07%
